The record followed here is the supplement of paper PMC12297408.

Where a name gives a salt, the structure may show the parent alone. Unmarked numbers belong to inactive results.

The test system of one assay is Plasmodium falciparum NF54/iGP1_RE9H ulg8 stage V gametocytes. The experiment in a line: gametocyte viability (luciferase signal relative to DMSO control) (% of DMSO control); higher = less gametocytocidal activity, active = 50 or less. The following applies: concentration: 1 µM; exposure time: 72 h. The method, then:
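Synchronous P. falciparum NF54/iGP1_RE9H ulg8 mature stage V gametocytes (day 12) were exposed to Cayman Epigenetics Screening Library compounds at 10 µM or 1 µM for 72 h at 37 °C. Viability was read as RE9H luciferase bioluminescence, normalised to DMSO plate controls (100%); 50 µM methylene blue was the positive control.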
As to `C[S+]([O-])CCCCN=C=S` (centres undefined) [Sulforaphane], the gametocyte viability is 99.8.

For the compound `COc1cc(C(=O)N2CC[C@@H](O)[C@@H](N)C2)cc2nc(-c3cc4ccccc4n3CC3CC3)n(C)c12` [GSK484 (hydrochloride)], the gametocyte viability is 94.7.

Consider `Cc1sc2c(c1C)C(c1ccc(Cl)cc1)=NC(CC(=O)O)c1nnc(C)n1-2` (single isomer, unassigned; (+)) [(+)-JQ1 (free acid)], for which the gametocyte viability was 85.8.

Turning to `CC1=CC(=O)c2c(O)cccc2C1=O` [Plumbagin], the gametocyte viability is 71.2.

As for `N[C@@H]1C[C@H]1c1ccccc1` [Tranylcypromine (hydrochloride)], the gametocyte viability is 91.7.

For `Cc1sc2c(c1C)C(c1ccc(Cl)cc1)=N[C@@H](CC(N)=O)c1nnc(C)n1-2`, the gametocyte viability was 90.9.

Consider `CN(C)NC(=O)CCC(=O)O` [Daminozide], for which the gametocyte viability is 95.2.

The assay is the same for the next values; noted with them: concentration: 10 µM; exposure time: 72 h.
For `C[S+]([O-])CCCCN=C=S` (centres undefined) [Sulforaphane], the gametocyte viability is 96.2.

`COc1cc(C(=O)N2CC[C@@H](O)[C@@H](N)C2)cc2nc(-c3cc4ccccc4n3CC3CC3)n(C)c12` [GSK484 (hydrochloride)]: the gametocyte viability was 41.8 (active).

Take `Cc1sc2c(c1C)C(c1ccc(Cl)cc1)=NC(CC(=O)O)c1nnc(C)n1-2` (single isomer, unassigned; (+)) [(+)-JQ1 (free acid)]: the gametocyte viability is 88.2.

`CC1=CC(=O)c2c(O)cccc2C1=O` [Plumbagin]: the gametocyte viability was 16.7 (active).

Consider `N[C@@H]1C[C@H]1c1ccccc1` [Tranylcypromine (hydrochloride)], for which the gametocyte viability is 91.4.

Regarding `Cc1sc2c(c1C)C(c1ccc(Cl)cc1)=N[C@@H](CC(N)=O)c1nnc(C)n1-2`, the gametocyte viability is 93.5.

As to `CN(C)NC(=O)CCC(=O)O` [Daminozide], the gametocyte viability is 88.8.
